Compound activity (PubChem)
In the library only some 3.8% were active in any assay of this set; here they are far more common.
HepG2 tox – counter-screen for TGF-b inhibitors: cytotoxicity in HepG2 cells | HepG2 CAGA-GFP viability, ATP luminescence, 18 h | Potency, µM (doses to about 46.1 µM), hits mostly cytotoxic | 410,000 compounds, 0.76% hits | AID 588856
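CellTiter-Glo luminescence gave cytotoxicity after 18 hours at 37 degrees C. The cells were HepG2 CAGA-GFP in 1% FBS DMEM, stimulated with 500 pg/mL TGF-beta after compound addition. %Activity was normalised to no-cell wells (complete cell-killing) and DMSO (no toxicity), and curves were fitted and classified.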
ATXN2 expr inh – reduces ATXN2 reporter expression in HEK-293 cells; HEK-293 ATXN2-luciferase reporter, luminescence, 24 h; Potency, µM (series often up to 57 µM), hits mostly inhibitors; 360,000 compounds, 0.72% hits; AID 1745845; further: nearly all actives have a fitted effect of over 55% in size
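qHTS (up to 57 uM final) was run with 24 h compound exposure of reporter cells at 37 °C. Each well was multiplexed: SteadyGlo luminescence measured ATXN2-luciferase expression after a fluorogenic Gly-Phe-AFC viability readout (25 uM final).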
HT1080 IDH1KD tx – kills HT-1080 cells with IDH1 knockdown | HT-1080 IDH1 knockdown viability, ATP luminescence, 48 h | Potency, µM (top dose mostly 46.1 µM), hits mostly cytotoxic | 360,000 compounds, 2% hits | AID 686971
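HT-1080-IDH1KD cells (IDH1 knocked down), 750/well in RPMI with 5% FBS, treated with compound 48 h at 37 degrees C. Viability by CellTiter-Glo luminescence, normalised to DMSO and no-cell wells; concentration-response curves classed.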
TGFb inhibitor – inhibitors of TGF-b signaling | HepG2 CAGA-GFP TGF-b/SMAD3 reporter, GFP fluorescence, 18 h; TGF-beta stimulated, 500 pg/mL final | Potency, µM (series often up to 46.1 µM), usual class: inhibitors | 410,000 compounds, 1.2% hits | AID 588855; further: nearly all actives have a fitted effect of over 65% in size
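Using HEPG2 CAGA-GFP reporter cells at 1000 cells/well, we pinned test compounds, stimulated with recombinant TGF-beta (500 pg/mL final) and measured total well GFP after 18 h.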
S2 tox – viability counter-screen for ATXN expression inhibitors. S2 cells (HEK-293 line with an ATXN2-luciferase reporter) viability, CellTiter-Fluor protease fluorescence, 24 h. Potency, µM (series often up to 56.7 µM), most hits filed as cytotoxic. 400,000 compounds, 0.49% hits; further: nearly all actives have a fitted effect of over 40% in size
HT1080-NT tox – kills 2HG-producing HT-1080-NT fibrosarcoma cells | HT-1080-NT fibrosarcoma viability, CellTiter-Glo ATP luminescence, 48 h | Potency, µM (series often up to 46.1 µM), usual class: cytotoxic | 360,000 compounds, 1.6% hits | AID 686970;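 further: NT is the 2HG producing partner of a matched IDH1 knockdown line; nearly all actives have a fitted effect of over 55% in size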
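Luminescent CellTiter-Glo readout after 48 hours of compound exposure at 37 degrees C defined viability of HT-1080-NT cells. Activity was normalized to DMSO wells and cell-free media wells; concentration-response curves were fitted and assigned curve classes.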
Large screens that a line does not name were inactive. The call rests on the fitted dose curve; in most records, active means well fitted curve in the direction sought with a large enough effect; inconclusive means small, poorly fitted or top-dose-only effect, or another doubt; inactive means no such curve, though single readings can be large; an effect the other way counts as inactive or inconclusive.

CCCC(O)(c1ccc(CC)cc1)C(CN1CCOCC1)c1ccccc1 (configuration not stated)	HT1080 IDH1KD tx 21µM, TGFb inhibitor inconclusive, HT1080-NT tox 33µM
Cc1cc(C)cc(NC(=O)Nc2ccccc2OCc2cc(=O)n3ccccc3n2)c1	none (no result: ATXN2 expr inh, HT1080 IDH1KD tx, S2 tox, HT1080-NT tox)
Cc1ccc(O)c(CNc2nc3ccccc3n2C(C)C)c1	TGFb inhibitor inconclusive
Cc1ccccc1NC(=O)Cn1c(=O)oc2cc(Br)ccc21	none (no result: ATXN2 expr inh, HT1080 IDH1KD tx, S2 tox, HT1080-NT tox)
Cc1cc2oc(=O)c(CC(=O)NCCCN(C)C)c(C)c2c2occ(C(C)(C)C)c12	HepG2 tox 22.4µM, HT1080 IDH1KD tx 5.8µM, TGFb inhibitor inconclusive, S2 tox 22.4µM, HT1080-NT tox 18.4µM
Cc1ccccc1CNC(=O)CCCn1c(=O)c2cccn2c2ccccc21	TGFb inhibitor inconclusive (no result: ATXN2 expr inh, HT1080 IDH1KD tx, S2 tox, HT1080-NT tox)
Cn1c(=O)[nH]c2cc(-c3noc(-c4ccc(F)cc4)n3)ccc21	none (no result: HT1080 IDH1KD tx, HT1080-NT tox)
Cc1cccn2c(=O)c(C=O)c(Cl)nc12	ATXN2 expr inh inconclusive, HT1080 IDH1KD tx inconclusive, TGFb inhibitor 15.8µM, S2 tox inconclusive, HT1080-NT tox inconclusive
CC1=CC(=O)C(C(C)C)=C/C1=N/OS(=O)(=O)c1ccccc1	HT1080 IDH1KD tx 5.8µM, TGFb inhibitor 5.01µM, S2 tox 3.16µM, HT1080-NT tox 8.2µM (no result: ATXN2 expr inh)
NC(Cc1ccc(F)cc1)c1csc(Nc2nccc(C(F)(F)F)n2)n1 (configuration not stated)	HT1080 IDH1KD tx 15µM, TGFb inhibitor inconclusive, HT1080-NT tox 23µM (no result: S2 tox)
CN(C(=O)c1cnn(-c2ncc3c(n2)-c2ccccc2CCC3)c1C1CC1)C1CCOC1 (configuration not stated)	none (no result: HepG2 tox, ATXN2 expr inh, HT1080 IDH1KD tx, TGFb inhibitor, HT1080-NT tox)
C[C@@H](CN1CC(=O)NC(=O)C1)N1CC(=O)NC(=O)C1	ATXN2 expr inh inconclusive (no result: HepG2 tox, HT1080 IDH1KD tx, TGFb inhibitor, HT1080-NT tox)
COc1ccccc1OCc1nc(C#N)c(NCc2ccc(C)cc2)o1	TGFb inhibitor inconclusive (no result: ATXN2 expr inh, HT1080 IDH1KD tx, S2 tox, HT1080-NT tox)
CCOC(=O)c1c(CSCc2ccccc2)oc2ccc(O)c(CN(C)C)c12	HepG2 tox 22µM, ATXN2 expr inh inconclusive, HT1080 IDH1KD tx 18µM, TGFb inhibitor inconclusive, S2 tox inconclusive, HT1080-NT tox 21µM
Cc1ccc(OCCn2cc(/C=N/NC(=O)c3ccncc3)c3ccccc32)cc1	ATXN2 expr inh inconclusive, HT1080 IDH1KD tx inconclusive, TGFb inhibitor inconclusive (no result: S2 tox)
CCCc1c(-c2ccc(Cl)cc2)ncn1CCc1ccccc1OC	ATXN2 expr inh inconclusive, HT1080 IDH1KD tx inconclusive, S2 tox 35µM, HT1080-NT tox inconclusive (no result: HepG2 tox, TGFb inhibitor)
CCOC(=O)c1[nH]c(C)c(C(=O)Nc2cc(Cl)ccc2C)c1C	HT1080 IDH1KD tx 0.0891µM, S2 tox inconclusive, HT1080-NT tox 0.316µM
c1cc2c(cc1C1CCCCC1)c1c3n2CCCNC3CCC1 (configuration not stated)	HepG2 tox 12.6µM, ATXN2 expr inh 28.2µM, HT1080 IDH1KD tx 20.6µM, HT1080-NT tox 16.4µM (no result: S2 tox)
COc1ccc(CCNc2oc(COc3ccc(F)cc3)nc2C#N)cc1	TGFb inhibitor 15.8µM
COc1cccc(OC)c1C(=O)Nc1sc2c(c1C(N)=O)CCN(Cc1ccccc1)C2	none
CCn1c(N)[n+](CC(=O)Nc2ccc(SC(F)F)cc2)c2ccccc21	HepG2 tox 14µM, ATXN2 expr inh inconclusive, HT1080 IDH1KD tx inconclusive, TGFb inhibitor inconclusive, HT1080-NT tox inconclusive
CC(C)(C)NC(=O)NC(=O)COC(=O)c1cccc(NS(=O)(=O)c2ccc(F)c(F)c2)c1	none
CN(Cc1ccc(Cl)s1)C(=O)CCl	ATXN2 expr inh 13µM, HT1080 IDH1KD tx 8.2µM, TGFb inhibitor 7.1µM, HT1080-NT tox 21µM (no result: S2 tox)
O=C(NCCN1CCOCC1)/C(=C/c1ccc(Cl)cc1)NC(=O)c1ccccc1	none
O=C(O)CSc1ncnc2scc(-c3ccccc3)c12	none
CN(CC=CC#CC(C)(C)C)Cc1cccc2ccccc12	none (no result: HepG2 tox, HT1080 IDH1KD tx, TGFb inhibitor, S2 tox, HT1080-NT tox)
